The assay deals with MDA-MB-468 breast. The experiment in a line: NCI-60 one-dose screen, 48 h (100 = growth as untreated, 0 = no growth, -100 = all killed). The settings on record: 10 µM unless noted.

Each structure is given as a SMILES string. Where “and” joins values, the source holds several entries; their conditions need not be identical. Equal values may be shown once. About 83,000 compounds went through this panel and 20% of them were active in at least one assay; those are over-represented in the sample as a whole.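 How to read the values: 0–100, growth inhibition (40 = 60% inhibited); 0, no net growth; -100 to 0, cell death (-40 = 40% of starting cells died; -100 = all dead).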 Calls of active or inactive are those of the source. Rule for the calls: active = growth percent below 10; inactive = the rest.

Take `CCNC(=S)N(Cc1ccccc1)Cc1ccccc1`: the growth is 95.4% (inactive).
Take `Cc1cccc2c3c(sc12)C(c1ccc(Cl)cc1)C(C#N)=C(/N=C/c1ccc(Cl)cc1)O3` (configuration not stated): the growth was 10.9% (inactive).
With `Brc1cccc(-c2cc(-c3ccc4c(c3)OC=CO4)[nH]n2)c1`, the growth was 33.4% (inactive).
For the compound `C#C[C@@]1(O)[C@@H](CO)O[C@@H](n2cnc3c(-c4ccccc4)ncnc32)[C@@H]1O`, the growth was 111% (inactive).
Under `CCN(CC)CCCOc1ccc2ncnc(Nc3ccc(Oc4cccc(C(F)(F)F)c4)c(Cl)c3)c2c1` stands -64.7% (active).
For the compound `CS(=O)(=O)c1ccc(-c2nn(-c3ccccc3)cc2/C=C/C(=O)c2ccc(Br)cc2)cc1`, the growth was 91.4% (inactive).
As to `COc1ccccc1N1C(=N)S/C(=C\c2ccc(OCc3ccccc3F)cc2)C1=O`, the growth was 5.85% (active).
Under `O=C1CC2C=CCN2C=C1NC(=O)c1ccccc1` (configuration not stated) stands 98.9% (inactive); under `Cc1ccc(F)c(NC(=O)Nc2ccc(-c3cccc4[nH]nc(N)c34)cc2)c1`, 15.7% (inactive); under `O=C(Nc1ccc(/C=C2\SC(=O)N(Cc3ccc(OC(F)(F)F)cc3)C2=O)cc1)c1ccc(Cl)c([N+](=O)[O-])c1`, 12.5% (inactive).
For `Nc1ccn(C2OC(CO)C(O)C2O)c(=O)n1` (configuration not stated) the value was 76% (inactive) and 106% (inactive) and 118% (inactive).
On to `NCCOc1ncccc1/C=C1\c2ccccc2-c2ccc([N+](=O)[O-])cc21`, for which the growth was -39.2% (active).
`C=Cc1nn2c(CCC(=O)c3nc4ccccc4[nH]3)nnc2s1`: the growth was 110% (inactive).
On to `COc1ccc(C2CC(c3ccccc3)=NN2c2nc(C)c(C(C)=O)s2)cc1` (configuration not stated), for which the growth is 100% (inactive).
Consider `Cc1nn(-c2ccccc2)c2nc3c(nc12)C(=O)CCC3`, for which the growth was 88.3% (inactive).
For `CC(C)(C)c1cc(C[P+](c2ccccc2)(c2ccccc2)c2ccccc2)cc(C(C)(C)C)c1O` the value was -2.61% (active); for `CC(C)OCc1cc(CN2CCN(c3cccc(Cl)c3)CC2)c(O)c2ncccc12`, -15.4% (active); for `Cc1cccc2c1S/C(=C/c1ccc([N+](=O)[O-])cc1)C2=O`, 112% (inactive).
`CCOc1ccc(C(=O)Nc2ncc(Cc3ccc(F)cc3)s2)cc1`: the growth was 31.9% (inactive).
For `CC(=O)[C@@H]1CCC=C2CC[C@]3(C)[C@@H](CC[C@@H]4[C@@]5(C)CCCNC(C)(C)[C@@H]5CC[C@]43C)[C@H]21` the value was -77.9% (active).
For `Cc1nc(O)cc(=O)[nH]1` the value was 113% (inactive).
Turning to `CCCCCCCCCCCCCCCCCC[S+](C)CC` (configuration not stated), the growth was -42.5% (active).
For `CC(C)OP(=O)(O)c1ncc(-c2ccc(C(F)(F)F)cc2)c(NC2CCCCCC2)n1` the value was 28% (inactive); for `COc1cc(OC)c(NC(=O)c2cc3ccccc3cc2O)cc1Cl`, 75.7% (inactive).
For `Cc1ccc2[nH]c(=S)[nH]c(=O)c2c1` the value was 102% (inactive); for `CC(c1ccccc1)N1C(=O)CSC1=S` (configuration not stated), -5.47% (active); for `CC(=O)Nc1ccc(C(=O)CCl)cc1`, 8.65% (active).
Under `CCN(CCO)CC(C)Nc1ccc([N+](=O)[O-])c2sc3ccccc3c(=O)c12` (configuration not stated) stands 21% (inactive); under `CCCCCc1c(C)[nH]c(/C=C2\N=C(c3ccc[nH]3)C=C2CC)c1C`, -92.1% (active).
Consider `Cc1cc2nc(CC(=O)c3cccc([N+](=O)[O-])c3)c(=O)[nH]c2cc1C`, for which the growth is 85.1% (inactive).
For `CCCCCCCCCCCCNC(=O)N[C@H](C(=O)N[C@H]1/C=C/CCNC(=O)/C=C/[C@H](C)NC1=O)C(C)C` the value was -66.6% (active); for `NC(CSSCC(N)C(=O)O)C(=O)O` (configuration not stated), -17% (active); for `c1ccc2c(c1)Oc1cccnc1-n1nccc1-2`, 94.7% (inactive).
Regarding `O=C1c2ccccc2C(=O)c2c(N=Nc3sc(=O)[nH]c3S)cccc21`, the growth was 104% (inactive).
For the compound `Cc1ccc(Cl)cc1NC(=O)N(C)CCO`, the growth was 132% (inactive).
For the compound `O=C(CCl)N(O)c1ccc(/C=C/c2ccccc2)cc1`, the growth is 25% (inactive) and 6.6% (active).
Turning to `Cc1cc(Br)nnc1Br`, the growth was 101% (inactive).
Regarding `COc1cccc(-c2cc(-c3cccc(NS(C)(=O)=O)c3)nc(N)c2C#N)c1O`, the growth is 2.89% (active).
For `CC1(C)O[C@H]2OC3CCC(=O)CC3(O)[C@H]2O1` (some centres not stated) the value was 98.5% (inactive).
In the case of `CCc1c(C)[nH]c(=O)c(C(N)=O)c1C#N`, the growth was 105% (inactive).
Turning to `Nc1nc(NC2CC2)cc(-c2cccc(Cl)c2Cl)n1`, the growth was 30.8% (inactive).
For `NC1=C(C/C(N)=N\O)C(c2ccccc2Cl)c2c(ccc3ccccc23)O1` (configuration not stated) the value was 61.6% (inactive).
